Compound activity: PubChem, several laboratories
Autofluor counter: compound fluorescence in toxin protease inhibitor counterscreen; compound autofluorescence counterscreen, microsphere flow cytometry; stronger effect = higher value; fluorescence intensity (concentration not given with the values); hit rate 3.1% among 360,000; AID 624483; in the data active means fluorescence intensity above about 16000; inconclusive means no clear call, values can overlap the other calls
Anthrax LF prot: anthrax lethal factor protease inhibition; hit rate 0.12% among 360,000; inhibition, % at 10 µM; AID 588501; multiplex microsphere protease cleavage assay, LF; further: plate controls were buffer without enzyme for full effect and enzyme alone for no effect
MazF activator: activators of E. coli MazEF toxin-antitoxin RNase; P0AE70; FAM/BHQ RNA-DNA oligo cleavage fluorescence, 5 h; activation, % at 20 µM; hit rate 0.32% among 350,000; AID 504720; in the data active means activation above about 50%
Target sequence (P0AE70 whole entry, looked up): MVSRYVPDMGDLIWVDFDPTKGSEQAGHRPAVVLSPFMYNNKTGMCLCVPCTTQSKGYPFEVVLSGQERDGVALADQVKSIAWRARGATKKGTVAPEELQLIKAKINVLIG
BoNT A protease: inhibitors of Botulinum neurotoxin A light chain protease; multiplex microsphere protease substrate cleavage, flow cytometry; inhibition, % at 10 µM; hit rate 0.17% among 360,000; AID 588499; further: plate controls were buffer without enzyme for full effect and enzyme alone for no effect
BoNT F protease: blocks Botulinum neurotoxin F light chain protease. inhibition, % at 10 µM. Multiplex microsphere protease cleavage assay, flow cytometry. hit rate 0.22% among 360,000; in the data active means inhibition above about 35%, passing the limit was not always enough; inconclusive means no clear call, values can overlap the other calls; further: plate controls were buffer without enzyme for full effect and enzyme alone for no effect
* hit, by the source's call. Sampled rows, rich in hits. Any-hit rate of the full collection: about 3.6%. Unless noted, no stated cut-off is given here; in the data, active means inhibition above about 30%; inconclusive means no clear call, values can overlap the other calls; inactive means below that.

How did CCc1ccc(NC(=O)C2CCCN2c2nn3c(=O)cc(C)nc3s2)cc1 (configuration not stated) do in these assays?
Autofluor counter: 6226; Anthrax LF prot: -2.8; MazF activator: -8.0; BoNT A protease: -0.5; BoNT F protease: -6.2

Results for O=C(CCCC(=O)OCC(=O)c1ccc(Cl)cc1)NC1CCCCC1 ?
Autofluor counter: 5556; Anthrax LF prot: 0.5; MazF activator: 1.7; BoNT A protease: 1.3; BoNT F protease: 1.3

How did CNc1c(NC(=O)COc2ccc(Cl)cc2)c(=O)oc2ccccc12 do in these assays?
Autofluor counter: 5334; Anthrax LF prot: -2.3; MazF activator: -0.5; BoNT A protease: -1.1; BoNT F protease: 3.5

How did COc1cccc(C(=O)N(CN2CCCC2=O)c2cc(C)on2)c1 do in these assays?
Autofluor counter: 22265*; Anthrax LF prot: 1.1; MazF activator: 0.5; BoNT A protease: inconclusive; BoNT F protease: -0.7

How did COC(=O)c1sc2ccccc2c1N do in these assays?
Autofluor counter: 5435; Anthrax LF prot: -8.0; MazF activator: 1.6; BoNT A protease: 0.0; BoNT F protease: -5.2

Results for COc1ccc(C2C(C#N)=C(N)N(N(C)C)C3=C2C(=O)CCC3)cc1 (configuration not stated) ?
Autofluor counter: 3857; Anthrax LF prot: -1.5; MazF activator: 1.3; BoNT A protease: 4.3; BoNT F protease: 56.8*

Results for Cn1c(-c2ccc3c(c2)OCO3)cnc1NCc1ccccc1Cl ?
Autofluor counter: 4272; Anthrax LF prot: -1.9; MazF activator: 5.5; BoNT A protease: -0.3; BoNT F protease: -0.3

Results for N/C(CN1CCCC1=O)=N\O ?
Autofluor counter: 24371*; Anthrax LF prot: -0.1; MazF activator: 2.4; BoNT A protease: -3.7; BoNT F protease: -3.8

What do the screens show for `O=C(CCCOc1ccc(Cl)cc1Cl)N1CCN(c2ccccn2)CC1`?
Autofluor counter: 16837*; Anthrax LF prot: -4.9; MazF activator: -2.3; BoNT A protease: -2.7; BoNT F protease: -3.3

What do the screens show for `CS(=O)(=O)N(CC(=O)Nc1ccccc1Sc1ccccc1)C1CCCCC1`?
Autofluor counter: 22169*; Anthrax LF prot: -3.1; MazF activator: -13.1; BoNT A protease: inconclusive; BoNT F protease: -1.5

Results for CC(C)(C)c1ccc(/C=C(\C#N)C(=O)Nc2ccccn2)cc1 ?
Autofluor counter: 3996; Anthrax LF prot: -7.6; MazF activator: 15.2; BoNT A protease: -1.1; BoNT F protease: -8.6

How did COc1ccc(C)cc1Nc1n[n+](-c2ccccc2)c(-c2cc([N+](=O)[O-])cc(OC)c2O)s1 do in these assays?
Autofluor counter: 5888; Anthrax LF prot: -7.5; MazF activator: 445.0*; BoNT A protease: 0.4; BoNT F protease: -22.8

What do the screens show for `Cc1ccc(S(=O)(=O)C(CCC(=O)c2ccc(Cl)cc2)C(N)=O)cc1` (configuration not stated)?
Autofluor counter: 21117*; Anthrax LF prot: 1.3; MazF activator: 10.2; BoNT A protease: -4.1; BoNT F protease: -7.1

How did CCn1c(SCc2nc(-c3ccccc3)no2)nnc1-c1ccco1 do in these assays?
Autofluor counter: 23800*; Anthrax LF prot: -3.5; MazF activator: -3.9; BoNT A protease: -2.7; BoNT F protease: -5.8

How did CCOC(=O)c1cnc(-n2nc(C)cc2C)nc1NC(C)c1ccccc1 (configuration not stated) do in these assays?
Autofluor counter: 16140*; Anthrax LF prot: -1.8; MazF activator: 2.7; BoNT A protease: -0.5; BoNT F protease: -3.0

Results for Cc1cc(C(=O)NC(C)C2CCCO2)cs1 (configuration not stated) ?
Autofluor counter: 16328*; Anthrax LF prot: -1.4; MazF activator: -0.6; BoNT A protease: inconclusive; BoNT F protease: -2.7

Results for CCn1c(-c2nonc2NC(=O)c2ccccc2)nc2ccccc21 ?
Autofluor counter: 20786*; Anthrax LF prot: -1.4; MazF activator: -5.4; BoNT A protease: -0.5; BoNT F protease: 1.2

Results for O=C(NCc1cc(Cl)cc(Cl)c1)c1csc([C@@H]2C[C@H](O)[C@@H](CO)O2)n1 ?
Autofluor counter: 2788; Anthrax LF prot: -0.5; BoNT A protease: 0.2; BoNT F protease: -5.7

Results for CC(=O)c1c(C(C)=O)c(C)n(NC(=O)c2cccnc2)c1C ?
Autofluor counter: 8128; Anthrax LF prot: -0.5; MazF activator: 2.9; BoNT A protease: -0.7; BoNT F protease: -2.8

Results for CC(C)(C)c1ccc(C(=O)CCCSC2=C(C#N)C(c3ccco3)C3=C(CCCC3=O)N2)cc1 (configuration not stated) ?
Autofluor counter: 23545*; Anthrax LF prot: -4.8; MazF activator: -7.6; BoNT A protease: inconclusive; BoNT F protease: -6.1

How did CCCCn1c(O)c(C(C)=NCc2cc(OC)cc(OC)c2)c(=O)[nH]c1=O do in these assays?
Autofluor counter: 9561; Anthrax LF prot: 4.7; MazF activator: -5.3; BoNT A protease: -1.0; BoNT F protease: -8.3

What do the screens show for `O=C(NCc1ccccc1)c1cccc(OCC(=O)N2CCN(C(=O)c3ccco3)CC2)c1`?
Autofluor counter: 20088*; Anthrax LF prot: 3.0; MazF activator: -0.5; BoNT A protease: inconclusive; BoNT F protease: 1.4

Results for Cc1cc(C)c(NN=c2c(=O)c3ccccc3c2=O)c(C)c1 ?
Autofluor counter: 16485*; Anthrax LF prot: -2.9; MazF activator: 9.9; BoNT A protease: -1.0; BoNT F protease: -1.3

How did O=C(Cc1ccc(Cl)cc1Cl)Nc1ccncc1Cl do in these assays?
Autofluor counter: 6574; Anthrax LF prot: -0.9; MazF activator: -8.5; BoNT A protease: -2.4; BoNT F protease: -2.4

What do the screens show for `CCN(CC)c1ccc(C=C2C(=O)OC(c3ccccc3)OC2=O)cc1` (configuration not stated)?
Autofluor counter: 6818; Anthrax LF prot: 1.9; MazF activator: -186.0; BoNT A protease: 1.2; BoNT F protease: 4.0

How did CC(C)N(Cc1ccccc1)C(=O)COC(=O)c1c(F)cccc1F do in these assays?
Autofluor counter: 3868; Anthrax LF prot: -6.8; MazF activator: 4.1; BoNT A protease: -0.7; BoNT F protease: -0.7

Results for Cn1c(=O)c2cc(NC(=O)NCCc3cccs3)ccc2n1-c1ccc(C(C)(C)C)cc1 ?
Autofluor counter: 3886; Anthrax LF prot: -12.0; BoNT A protease: -0.8; BoNT F protease: -3.6

How did COCCCN=CC1=C(O)CC(C)(C)CC1=O do in these assays?
Autofluor counter: 23898*; Anthrax LF prot: -2.7; MazF activator: 3.5; BoNT A protease: inconclusive; BoNT F protease: -1.4

What do the screens show for `COc1ccc(OC)c2c1cc(C(=O)N[C@H](C(=O)N1CCC[C@H]1C(=O)O)C(C)C)n2C`?
Autofluor counter: 3961; Anthrax LF prot: 2.3; MazF activator: 0.9; BoNT A protease: 0.1; BoNT F protease: 0.9

Results for CCOC(=O)c1c(C)n(C)c2ccc(OC(C)C(=O)OC)cc12 (configuration not stated) ?
Autofluor counter: 3344; Anthrax LF prot: 0.1; MazF activator: -2.3; BoNT A protease: 0.4; BoNT F protease: 10.4

Results for COc1ccc(N2CCN(Cc3nc4c(c(=O)n(C)c(=O)n4C)n3CC(C)=O)CC2)cc1 ?
Autofluor counter: 20509*; Anthrax LF prot: -2.1; MazF activator: 7.5; BoNT A protease: -1.5; BoNT F protease: -1.5

Results for COc1ccccc1N1CCN(/N=C/c2cc(OC)c(O)c(OC)c2)CC1 ?
Autofluor counter: 10923; Anthrax LF prot: 2.5; MazF activator: 7.5; BoNT A protease: -1.0; BoNT F protease: 4.1
